# Test results from PubChem BioAssay (NCI).
# This is part of a sample that, as a whole, favours compounds with a hit. Of some 83,000 tested, about 20% had one in any assay.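 Each cell line was grown in a 96-well plate and treated with one concentration of compound for 48 hours. Values below 10 were considered active.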 Values without a mark were called inactive. Calls of active or inactive are those of the source.
# Tested on: UACC-62 melanoma
# Assay: NCI-60 one-dose screen, 48 h (100 = growth as untreated, 0 = no growth, -100 = all killed)
# Settings: 10 µM unless noted
row,Compound,growth
1,COc1ccc(/C(C)=C(\c2ccc(Cl)cc2)c2ccc(OCCN3CCCCC3)cc2)cc1,33.4%
2,CN(C)CCCC1(c2ccc(F)cc2)OCc2cc(-c3ccc4cc[nH]c4c3)ccc21 (stereo not drawn),56.9%
3,COc1ccc(/C=C/c2ccc3ccccc3n2)c(OC)c1,65.8%
4,CCCCNC(=O)c1cc([N+](=O)[O-])cc(C2CCCCC2)c1O,20.3%
5,Cc1ccc(C(=O)c2ccc(CC(=O)N=Nc3c(O)[nH]c4ccc(Br)cc34)n2C)cc1,94.6%
6,CC1=C(C(=O)Nc2ccccc2)C(c2ccc3c(c2)OCO3)NC(=S)N1 (stereo not drawn),97.5%
7,Nc1nc(N)c2c(n1)NC(c1cccc(Nc3ccnc4cc(C(F)(F)F)ccc34)c1)CC(c1ccc(Br)cc1)=N2 (stereo not drawn),77.9%
8,O=C1c2ccccc2C(=O)c2c1c(C(=O)NCc1ccccc1)c1ccccn21,92.2%
9,COc1ccc(-c2ccc(-c3ccc(C(=N)N)nc3)s2)cc1Cl,96.3%
10,O=C(CI)NC(=O)NC(=O)NCc1ccccc1,79.3%
11,COc1ccc(C2=CC(c3cc(OC)c(OC)c(OC)c3)n3ncnc3N2)cc1 (stereo not drawn),51.9%
12,Cc1ccc(C(=O)Nc2cccc(C#Cc3cccc4[nH]nc(N)c34)c2)cc1C(F)(F)F,41.1%
13,CCOC(=O)c1ccccc1-c1c2ccc(=[N+](C)C)cc-2oc2cc(N(C)C)ccc12,9.47% (active)
14,NC(=O)c1c(NC(=O)c2cccc(C(F)(F)F)c2)sc2c1CCC(=O)C2,-45.4% (active)
15,COc1cccc(C(=O)NNc2nc(Cl)nc(Cl)n2)c1,101%
16,O=C(/C=C/c1ccc(Cl)cc1)c1cccc(OCCCOc2cccc(C(=O)/C=C/c3ccc(Cl)cc3)c2)c1,90%
17,COc1cc(OC)cc(-c2ccc(-c3ccc(C(=N)N)o3)o2)c1,-3.63% (active)
18,Fc1cccc(-c2ccc3c(c2)C2(CCNCC2)CN3)c1,87.4%
19,S=C(c1ccc2c(c1)OCO2)N1CCN(c2cccc(Cl)c2)CC1,25.4%
20,O=C(NCc1cccc(CNC(=O)Nc2nc3ccccc3[nH]2)c1)Nc1nc2ccccc2[nH]1,-15.9% (active)

row,Compound,growth
1,CCOC(=O)c1cnc2c(N=Nc3ccc(OC)cc3)c(N)nn2c1N,97.3%
2,Cc1ccc2nc(NC(=O)CSc3nc(-c4ccccc4)c(C#N)c4nnnn34)sc2c1,94.7%
3,C#CC#CC#CC#CC#CC#CC#CC#CC[C@@H]1OC[C@@H](COC(=O)O[C@@H](C(=O)O[C@H]2C[C@@]3(O)[C@@H](OC(=O)c4ccccc4)[C@@H]4[C@]5(OC(C)=O)CO[C@@H]5C[C@H](O)[C@@]4(C)C(=O)[C@H](OC(C)=O)C(=C2C)C3(C)C)[C@@H](NC(=O)c2ccccc2)c2ccccc2)O1,25.2%
4,COCCn1cc(-c2csc(-c3c[nH]c4ccc(Br)cc34)n2)c2cccnc21,44.7%
5,c1nc2ccc(-c3cc4ccc5[nH]ncc5c4c4c3CCCC4)cc2[nH]1,31.9%
6,O=[N+]([O-])c1ccc(-c2cn3nc(-c4c[nH]c5ccccc45)sc3n2)cc1,84.2%
7,CN(Cc1cnc2nc(N)nc(N)c2n1)c1ccc(C(=O)NC(CCC(=O)O)C(=O)O)cc1Br (stereo not drawn),30.9%
8,COc1ccc(-c2nc3c(N)c(CO)cnc3s2)cc1,92.7%
9,O=C(Cn1nnc2ccccc21)N/N=C/c1c[nH]c2ccccc12,23%
10,N#Cc1cccc(C2C3=C(COC3=O)N(CCO)c3cc4c(cc32)OCO4)c1 (stereo not drawn),43.4%
11,O=C(/C=C/C12c3ccccc3C(c3ccccc31)C1C(=O)NC(=O)C12)c1ccc(Br)cc1 (stereo not drawn),46.7%
12,COc1cccc(/C=N/NC(=O)c2ccccc2N2CCCC2)c1O,42.5%
13,COc1cc(/C=C/C(=O)c2ccc(-n3cc(CN4CCN(c5cc6c(cc5F)c(=O)c(C(=O)O)cn6C5CC5)CC4)nn3)cc2)ccc1O,61.2%
14,C=CN(C(=O)N1CCN(c2cc3c(cc2F)c(=O)c(C(=O)O)cn3C2CC2)CC1)c1nc(-c2ccc(OC)cc2)cs1,16.4%
15,Oc1ccc(/C=C/c2ccc(O)cc2)cc1,37.4%
16,COc1ccc(/C=C/C(c2cc(OC)c(OC)c(OC)c2)n2ccnc2)cc1O (stereo not drawn),36.4%
17,O=C(N=Nc1c(O)[nH]c2ccccc12)Nc1ccc(F)cc1,79.3%
18,O=c1ccc(=O)n(-c2nc(-c3ccc([N+](=O)[O-])cc3)cs2)[nH]1,90.7%
19,Oc1c(CN2CCC(N3CCCCC3)CC2)cc(Cc2cc(CN3CCC(N4CCCCC4)CC3)c(O)c3ncccc23)c2cccnc12,-18.3% (active)

# Tested on: LOX IMVI melanoma
# Assay: as above
# Settings: 10 µM unless noted
row,Compound,growth
1,COc1ccc(/C(C)=C(\c2ccc(Cl)cc2)c2ccc(OCCN3CCCCC3)cc2)cc1,3.11% (active)
2,CN(C)CCCC1(c2ccc(F)cc2)OCc2cc(-c3ccc4cc[nH]c4c3)ccc21 (stereo not drawn),-83.4% (active)
3,COc1ccc(/C=C/c2ccc3ccccc3n2)c(OC)c1,59.6%
4,CCCCNC(=O)c1cc([N+](=O)[O-])cc(C2CCCCC2)c1O,36.2%
5,Cc1ccc(C(=O)c2ccc(CC(=O)N=Nc3c(O)[nH]c4ccc(Br)cc34)n2C)cc1,88.9%
6,CC1=C(C(=O)Nc2ccccc2)C(c2ccc3c(c2)OCO3)NC(=S)N1 (stereo not drawn),96.2%
7,Nc1nc(N)c2c(n1)NC(c1cccc(Nc3ccnc4cc(C(F)(F)F)ccc34)c1)CC(c1ccc(Br)cc1)=N2 (stereo not drawn),24.6%
8,O=C1c2ccccc2C(=O)c2c1c(C(=O)NCc1ccccc1)c1ccccn21,103%
9,COc1ccc(-c2ccc(-c3ccc(C(=N)N)nc3)s2)cc1Cl,-76.4% (active)
10,O=C(CI)NC(=O)NC(=O)NCc1ccccc1,-77.7% (active)
11,COc1ccc(C2=CC(c3cc(OC)c(OC)c(OC)c3)n3ncnc3N2)cc1 (stereo not drawn),22.2%
12,Cc1ccc(C(=O)Nc2cccc(C#Cc3cccc4[nH]nc(N)c34)c2)cc1C(F)(F)F,25.4%
13,CCOC(=O)c1ccccc1-c1c2ccc(=[N+](C)C)cc-2oc2cc(N(C)C)ccc12,94.6%
14,NC(=O)c1c(NC(=O)c2cccc(C(F)(F)F)c2)sc2c1CCC(=O)C2,5.08% (active)
15,COc1cccc(C(=O)NNc2nc(Cl)nc(Cl)n2)c1,97%
16,O=C(/C=C/c1ccc(Cl)cc1)c1cccc(OCCCOc2cccc(C(=O)/C=C/c3ccc(Cl)cc3)c2)c1,99.1%
17,COc1cc(OC)cc(-c2ccc(-c3ccc(C(=N)N)o3)o2)c1,-64.1% (active)
18,Fc1cccc(-c2ccc3c(c2)C2(CCNCC2)CN3)c1,92.2%
19,S=C(c1ccc2c(c1)OCO2)N1CCN(c2cccc(Cl)c2)CC1,45.4%
20,O=C(NCc1cccc(CNC(=O)Nc2nc3ccccc3[nH]2)c1)Nc1nc2ccccc2[nH]1,-20.4% (active)

row,Compound,growth
1,CCOC(=O)c1cnc2c(N=Nc3ccc(OC)cc3)c(N)nn2c1N,110%
2,Cc1ccc2nc(NC(=O)CSc3nc(-c4ccccc4)c(C#N)c4nnnn34)sc2c1,96.3%
3,C#CC#CC#CC#CC#CC#CC#CC#CC[C@@H]1OC[C@@H](COC(=O)O[C@@H](C(=O)O[C@H]2C[C@@]3(O)[C@@H](OC(=O)c4ccccc4)[C@@H]4[C@]5(OC(C)=O)CO[C@@H]5C[C@H](O)[C@@]4(C)C(=O)[C@H](OC(C)=O)C(=C2C)C3(C)C)[C@@H](NC(=O)c2ccccc2)c2ccccc2)O1,22.2%
4,COCCn1cc(-c2csc(-c3c[nH]c4ccc(Br)cc34)n2)c2cccnc21,-10.7% (active)
5,c1nc2ccc(-c3cc4ccc5[nH]ncc5c4c4c3CCCC4)cc2[nH]1,53.3%
6,O=[N+]([O-])c1ccc(-c2cn3nc(-c4c[nH]c5ccccc45)sc3n2)cc1,94.7%
7,CN(Cc1cnc2nc(N)nc(N)c2n1)c1ccc(C(=O)NC(CCC(=O)O)C(=O)O)cc1Br (stereo not drawn),17.7%
8,COc1ccc(-c2nc3c(N)c(CO)cnc3s2)cc1,81.9%
9,O=C(Cn1nnc2ccccc21)N/N=C/c1c[nH]c2ccccc12,46.1%
10,N#Cc1cccc(C2C3=C(COC3=O)N(CCO)c3cc4c(cc32)OCO4)c1 (stereo not drawn),35.9%
11,O=C(/C=C/C12c3ccccc3C(c3ccccc31)C1C(=O)NC(=O)C12)c1ccc(Br)cc1 (stereo not drawn),21%
12,COc1cccc(/C=N/NC(=O)c2ccccc2N2CCCC2)c1O,25.4%
13,COc1cc(/C=C/C(=O)c2ccc(-n3cc(CN4CCN(c5cc6c(cc5F)c(=O)c(C(=O)O)cn6C5CC5)CC4)nn3)cc2)ccc1O,36.9%
14,C=CN(C(=O)N1CCN(c2cc3c(cc2F)c(=O)c(C(=O)O)cn3C2CC2)CC1)c1nc(-c2ccc(OC)cc2)cs1,1.92% (active)
15,Oc1ccc(/C=C/c2ccc(O)cc2)cc1,44.4%
16,COc1ccc(/C=C/C(c2cc(OC)c(OC)c(OC)c2)n2ccnc2)cc1O (stereo not drawn),46.1%
17,O=C(N=Nc1c(O)[nH]c2ccccc12)Nc1ccc(F)cc1,92.2%
18,O=c1ccc(=O)n(-c2nc(-c3ccc([N+](=O)[O-])cc3)cs2)[nH]1,98.5%
19,Oc1c(CN2CCC(N3CCCCC3)CC2)cc(Cc2cc(CN3CCC(N4CCCCC4)CC3)c(O)c3ncccc23)c2cccnc12,4.36% (active)
